# Test results published in publication PMC5540273 (PLoS ONE, 2017).
# Assays:
# Details in all cases: concentration: 1 μM, replicates: in singlicate; n = 1
# [1] = tested on: VRK2
# [2] = tested on: WEE1
# [3] = tested on: WEE2
# [4] = tested on: WNK1
# [5] = tested on: WNK2
# [6] = tested on: WNK3
# [7] = tested on: WNK4
# [8] = tested on: T1, YANK1
# T1 construct: gene STK32A
# [9] = tested on: T2, YANK2
# T2 construct: gene STK32B
# [10] = tested on: T3, YANK3
# T3 construct: gene STK32C
# 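Note: KINOMEscan kinase panel screen.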
SMILES,%Inh [1],%Inh [2],%Inh [3],%Inh [4],%Inh [5],%Inh [6],%Inh [7],%Inh [8],%Inh [9],%Inh [10]
Cc1cc(N2Cc3ccccc3C2)nc(Nc2ccc(S(=O)(=O)N3CCOCC3)cc2)n1.Cl [GSK1669917],0%,3%,0%,0%,7%,2%,10%,7%,0%,0%
Cn1ccc2ncnc(Oc3cccc(C(=O)Nc4ccccc4)c3)c21,0%,5%,0%,0%,0%,0%,0%,11%,1%,29%
Cc1cccc(-c2nc(-c3ccc(S(C)(=O)=O)cc3)sc2-c2ccnc(NCCc3ccccc3)c2)c1,0%,0%,9%,0%,0%,0%,0%,0%,13%,14%
Cc1c(Cn2ccn3c(=O)cc(N4CCOCC4)nc23)cccc1C(F)(F)F [GSK2289044],0%,0%,0%,0%,0%,14%,0%,9%,1%,31%
Nc1nc(-c2nccs2)c(-c2ccnc3ccccc23)s1 [GW693542],0%,22%,9%,20%,28%,35%,28%,9%,3%,0%
CCn1c(-c2ccccn2)nc2cnccc21 [SB-736398],26%,0%,0%,0%,3%,37%,36%,0%,0%,32%
C[C@@H]1CCCCN1c1cc(-c2ccc3c(N)n[nH]c3c2)nc(N)n1 [GSK2258759],0%,0%,13%,0%,6%,16%,39%,3%,0%,0%
Cc1cccc(-c2nc(Nc3ccc4[nH]ncc4c3)c3ccccc3n2)n1 [GW857175],0%,4%,0%,0%,51%,40%,50%,17%,0%,59%
Cl.O=C(Nc1cccc(-c2nn3ncccc3c2-c2ccnc(Nc3cccnc3)n2)c1)c1c(F)cccc1F [GSK312879],10%,0%,0%,13%,7%,10%,0%,7%,10%,32%
Cc1c(O)cccc1Nc1ccnc2ccc(C(F)(F)F)cc12.Cl [GW466413],26%,0%,0%,23%,17%,21%,1%,0%,10%,15%
Cl.c1ccc(-c2n[nH]cc2-c2ccnc(-c3ccc(CN4CCOCC4)cc3)c2)nc1 [GW776245],0%,16%,0%,0%,0%,0%,0%,0%,0%,0%
Cc1ccc(-c2cc(-c3c[nH]nc3-c3ccccn3)ccn2)cc1 [GW684088],45%,1%,0%,6%,19%,53%,89%,0%,0%,0%
Cc1nnc(-c2ccc3occ(-c4ccc(S(C)=O)cc4)c3c2)[nH]1 (centres unmarked),0%,0%,32%,0%,19%,0%,0%,0%,0%,0%
Nc1ncnc2[nH]c(-c3ccccc3)nc12 [AH5015],30%,0%,0%,10%,9%,13%,19%,98%,4%,9%
COC(=O)c1c(-c2ccccc2)c2cc(C(=O)O)ccc2c(=O)n1Cc1ccccc1,0%,0%,0%,0%,0%,0%,3%,0%,3%,2%
Cc1cccc(-c2nc(Nc3ccncc3)c3ccccc3n2)n1 [GW855857],0%,23%,8%,0%,0%,0%,0%,0%,0%,0%
CCn1c(-c2cccnc2O)nc2cnccc21 [SB-736715],77%,0%,84%,0%,24%,0%,0%,0%,0%,0%
